# Measured values as given in the supplement of paper PMC6555819.
# How the values were obtained:
# Test in all cases: PBM binding z-score (relative to random genomic background probes); higher = stronger binding; sequences stand for … in GC…GCGATTGACAGCGTAGAATGAAGG
# [1] = test system: FXR:RXRa (NR concentration 270 nM, RXRa partner concentration 90 nM)
# How it was run: (§1)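 Binding buffer was PBS pH 7.4 with 2% milk, 0.02% Triton X-100, 1 mM DTT, 0.2 mg/mL BSA and 0.4 mg/ml salmon testes DNA. In it, ligand-free nuclear receptor dimers were incubated 1 h on custom Agilent 4×180K protein-binding microarrays carrying double-stranded probes. Antibodies against each partner (one per run) detected binding, and z-scores were calculated against random background probes after regression normalization of scanned fluorescence.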
# [2] = test system: LXRa:RXRa (NR concentration 270 nM, RXRa partner concentration 90 nM)
# How it was run: as §1
# [3] = test system: LXRa homodimer (NR concentration 270 nM)
# How it was run: as §1
# [4] = test system: LXRb:RXRa (NR concentration 270 nM, RXRa partner concentration 90 nM)
# How it was run: as §1
# [5] = test system: LXRb homodimer (NR concentration 270 nM)
# How it was run: as §1
# [6] = test system: PPARa:RXRa (NR concentration 270 nM, RXRa partner concentration 90 nM)
# How it was run: as §1
# [7] = test system: PPARg:RXRa (NR concentration 180 nM, RXRa partner concentration 90 nM)
# How it was run: as §1
# [8] = test system: PPARg:RXRa 270nM:90nM, anti-RXR (NR concentration 270 nM, RXRa partner concentration 90 nM)
# How it was run: as §1
# [9] = test system: PPARg:RXRa 30nM:10nM, anti-RXR (NR concentration 30 nM, RXRa partner concentration 10 nM)
# How it was run: as §1
# [10] = test system: PPARg:RXRa 90nM:30nM, anti-RXR (NR concentration 90 nM, RXRa partner concentration 30 nM)
# How it was run: as §1
# [11] = test system: PPARg:RXRa DBDmut IVT, anti-RXR (DBD mutation: RXRa K156A/R161A, NR concentration 270 nM, RXRa partner concentration 90 nM)
# How it was run: as §1
# [12] = test system: PPARg:RXRa IVT, anti-PPARg (NR concentration 270 nM, RXRa partner concentration 90 nM)
# How it was run: as §1
# [13] = test system: PPARg DBDmut:RXRa IVT, anti-PPARg (DBD mutation: PPARg1 K132A/R137A, NR concentration 270 nM, RXRa partner concentration 90 nM)
# How it was run: as §1
# [14] = test system: PPARg DBDmut IVT, anti-PPARg (DBD mutation: PPARg1 K132A/R137A, NR concentration 270 nM)
# How it was run: as §1
# [15] = test system: PPARg homodimer (NR concentration 180 nM)
# How it was run: as §1
# [16] = test system: PXR:RXRa (NR concentration 270 nM, RXRa partner concentration 90 nM)
# How it was run: as §1
# [17] = test system: PXR homodimer (NR concentration 270 nM)
# How it was run: as §1
# [18] = test system: RARa:RXR (NR concentration 270 nM, RXRa partner concentration 90 nM)
# How it was run: as §1
# [19] = test system: RARa homodimer (NR concentration 270 nM)
# How it was run: as §1
# [20] = test system: RARb:RXRa (NR concentration 270 nM, RXRa partner concentration 90 nM)
# How it was run: as §1
Sequence,PBM binding z-score [1],PBM binding z-score [2],PBM binding z-score [3],PBM binding z-score [4],PBM binding z-score [5],PBM binding z-score [6],PBM binding z-score [7],PBM binding z-score [8],PBM binding z-score [9],PBM binding z-score [10],PBM binding z-score [11],PBM binding z-score [12],PBM binding z-score [13],PBM binding z-score [14],PBM binding z-score [15],PBM binding z-score [16],PBM binding z-score [17],PBM binding z-score [18],PBM binding z-score [19],PBM binding z-score [20]
TCAGACAGGTGAATGTAACTCAGGTACGCAGTCG,0.149,0.452,0.0267,0.271,-0.401,0.789,0.834,1.72,2.99,2.36,2.43,0.904,-0.264,-0.0774,0.0893,0.012,-0.109,0.0859,-0.00412,0.652
CAAACTAGGTCACGAAAGGTCAAACTCGAATGAC,7.61,8.32,8.55,7.66,3.3,6.75,10.5,8.69,6.95,8.93,8.89,8.97,2.74,2.02,5.15,7.23,4.8,7.97,4.28,5.84
TCTGTTAGGTCAGTTGGTCAGCTAACGAGCTGCC,2.18,1.74,0.264,1.37,2.71,1.99,0.27,2.47,3.02,2.76,2.15,3.2,2.86,2.08,1.91,0.988,0.313,1.29,0.814,3.71
ATATGTAGGTTAGCTTGGGTCATTCAGACTAGGC,2.44,5.2,0.866,2.43,0.362,3.42,3.84,3.34,1.32,2.41,6.6,5.97,1.34,1.95,1.5,2.77,0.807,2.26,0.877,1.89
CGAACTAGGTCATCCAGGACTGTGAATACATTGA,4.52,2.4,0.426,2.06,0.107,4.84,7.64,6.38,4.23,5.82,8.21,8.17,6.94,2.3,3.35,1.48,0.582,2.24,0.701,3.73
TCTCGGAGCACACGAAAGGTCAGAGCTCGACATC,1.92,3.07,1.44,2.84,-0.493,3.39,0.926,1.94,1.5,1.49,0.786,0.883,-0.964,-0.475,2.57,3.52,-0.0353,4.12,0.999,3.45
GCAGACAGGTGAAACGCAGGTCACTCAGGGTGGC,1.55,2.05,0.579,1.27,-0.88,2.57,0.931,1.01,-0.357,0.0435,0.839,1.6,-0.584,-0.0986,1.32,2.65,-0.357,3.45,-0.516,2.44
CCTATTAGTTGACCATAAGGACAACCGAAGCTCG,1.29,0.43,0.89,0.473,1.33,0.262,0.871,0.107,0.251,0.449,0.245,0.48,1.08,1.03,2.6,0.623,1.23,1.27,2.5,1.22
ACTATTAGTTGAGACGATGGCAACCGATAGGTTG,-0.242,-0.267,0.0381,-0.527,0.0838,-0.263,0.598,-0.0569,0.0135,-0.0627,0.172,0.0295,0.79,1.06,0.664,-0.242,-0.102,-0.204,0.657,-0.199
TCTCGGAGGACACGAATGGTCAGAGCTCGACATC,0.104,0.0169,-0.468,-0.483,-0.915,-0.144,0.236,0.78,2.1,1.28,1.33,-0.256,-0.6,-0.622,-0.755,-0.324,-0.617,-0.159,-0.635,1.5
CCGACTGGGACAAGGTTACCATAACGCACAGCCA,0.29,0.604,-0.141,0.507,-0.706,1.49,1.92,2.18,0.494,1.59,2.14,2.07,-0.366,-0.958,0.825,0.206,-0.361,0.82,0.13,0.882
GATACAGGGTCAGCTAGAGGCCAGCGTATGGAAA,4.35,2.75,-0.301,2.11,-1.03,4.37,3.18,3.49,0.694,1.92,1.62,2.35,-0.653,-0.347,2.22,2.97,-0.477,4.55,-0.0319,4.21
ACCTCTAGGTAAAGATAGTTCAGTGAATGCAAAT,0.216,3.68,0.25,0.57,-0.307,0.0564,0.269,0.318,0.0482,0.178,2.21,1.04,-0.152,0.355,-0.326,0.747,0.128,0.271,-0.309,0.426
CAAACTAGGTCACCGGAAGGTCAAGGTCCGCATG,5.96,5.56,3.66,4.58,0.998,5.83,9.82,7.78,5.66,8.09,8.67,8.88,2.07,0.589,8.45,5.6,1.49,7.28,2.79,5.37
ACTATTAGTTGAGACGACGGCAACCGATAGGTTG,-0.095,-0.329,-0.396,-0.449,0.14,-0.603,0.568,-0.326,-0.098,-0.21,-0.317,-0.0579,0.669,0.567,0.0844,-0.384,-0.0364,-0.302,0.521,-0.0586
CCGAGTAGGTTATGGGGCATTCAAGCAACGGTGA,0.071,0.506,-0.128,0.732,0.278,2.1,3.82,4.64,2.45,4.67,3.32,3.2,-0.98,0.0415,1.36,-0.0285,-0.292,0.26,-0.114,1.08
TCTCGTAGGACACGAAGGTCAGAGCTTTCCAGAG,0.999,0.907,0.334,1.08,-0.838,1.85,0.478,1.91,2.61,2.45,1.67,1.28,-0.564,-1.07,0.78,1.35,-0.171,1.75,-0.101,2.89
AGAATGAGGTTAAGATCAGGCAAACAGAATACAT,2.11,5.61,-0.312,2.82,-0.408,3.45,2.21,2.38,0.95,1.63,2.85,2.81,0.992,0.64,0.518,1.33,-0.00329,2.09,0.263,1.92
AGGCAAAGTTCAGGACGAGGTAACGTAAAGCACG,4.22,3.64,1.15,1.9,0.202,3.37,3.33,4.04,1.44,3.05,-0.11,1.19,0.287,-0.24,2.28,2.89,1.59,2.82,1.16,4.26
ACCGAAAGGTCGTGAGGTGAGTATACAGAAAGGC,5.42,3.86,-0.204,3.02,0.134,5.29,3.99,4.37,1.42,2.8,0.638,2.23,0.794,0.846,1.51,3.29,-0.242,4.22,0.0801,4
ACACACAGGTGATGAAGGTAACTCAGGCTATCAT,-0.0193,0.147,0.256,-0.0371,-0.0459,0.299,0.913,0.223,0.238,0.167,0.704,1.02,0.73,0.679,0.0611,-0.0363,0.251,0.28,0.957,0.355
ACTTACGGGTCAACCAGGTTATAGCACGCGTATA,7.15,5.03,0.836,4.26,0.9,5.69,6,5.69,3.07,4.26,3.23,4.21,2.29,2.39,4.29,4.77,1.62,5.34,1.57,4.17
ACTAGCAGGCCAAGTTTGGGTCACTCTAACAAAG,0.184,-0.0297,-0.399,0.217,-0.928,1.03,-0.172,0.0985,-0.547,-0.605,0.86,1.15,-0.869,-1.06,0.634,0.8,-0.149,1.57,-0.645,1.91
GCTAGCAGTCCATTTGGGTCACTCAATGACGGGC,0.123,-0.125,-0.706,-0.0386,-0.905,0.937,0.41,0.105,-0.37,-0.0818,0.379,1.16,-1.16,-1.53,0.032,0.67,0.689,0.82,-0.831,0.88
CCTAGCAGGCCAATCTGGGTCCCTCAAGGCTTGA,-0.114,-0.609,-0.704,-0.838,-1.11,-0.178,-0.823,-0.653,-1.08,-0.919,1.13,0.925,-1.33,-1.81,-1.12,-0.641,-0.809,-0.522,-0.809,0.0212
CAAACTAGGTCAAGGTCAAAGTCGGTTTGTGCCA,6.65,5.95,4.23,4.67,1.63,6.12,9.81,8.12,7.05,8.27,8.86,8.63,3.11,0.796,3.64,5.25,2.25,5.33,2.13,5.19
CCTAGTTGGTCAGGAGGTCACAGACCGGATATGA,4.08,3.46,1.53,3.38,0.251,4.41,3.79,4.28,1.81,3.37,1.33,3.88,0.154,0.248,3.25,4.28,1.01,4.9,1.4,3.79
GCATATAGGTAATACGAGGTGAAAGTCCGATTGT,2.16,2.66,0.407,0.883,-0.463,1.76,1.44,1.38,0.459,0.853,4.42,3.44,0.607,1.33,0.669,0.96,0.299,1.27,0.304,0.336
CATACAGGGTCAGCTAGACCAGAGTAGGGACGGC,4.47,2.92,-0.0625,2.14,0.336,4.07,3.27,3.06,0.824,1.87,1.02,2.59,1.26,0.0987,1.43,2.03,-0.458,3.16,0.685,4.07
